Results as given in PubChem BioAssay (Tox21).
Where “and” joins values, the source holds several entries; their conditions need not be identical. Equal entries are not always repeated. Results filed as inconclusive are left out. A call without a number means that no potency is given here. Some compounds were tested as several samples or in several runs, with calls that do not always agree. Calls of active or inactive are those of the source. Unless noted, calls come from the whole dose curve; as a rule, active = well fitted curve in the direction sought with a large enough effect in the repeat runs; inconclusive = weak or mixed curves; inactive = no such curve, though single readings can be large; an effect the other way counts as inactive or inconclusive.

Columns and labels:
[1] = target: Thyrotropin receptor (Homo sapiens) (UniProt P16473); assay: qHTS assay to identify small molecule antagonists of the thyroid stimulating hormone receptor (TSHR) signaling pathway (AID 1259385; calls by dose curve; note: nearly all actives have a fitted effect of over 20% in size)
In short: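 TSHR-HEK293 cells were plated and held 18 h at 37C/5% CO2, then given compound plus Ro20-1724 and stimulated with TSH at 1.5 ng/mL final. After 30 min at room temperature, cAMP was detected with cAMP-d2/anti-cAMP-cryptate (1 h) by fluorescence.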

[2] = qHTS assay to identify small molecule agonists of the estrogen receptor alpha (ER-alpha) signaling pathway in the presence of an antagonist - cell viability counter screen (AID 1259386);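 note: cells exposed to compounds for 22 h at 37 °C before the viability read; nearly all actives have a fitted effect of over 30% in size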; note: potency is the fitted concentration of half-maximal effect
In short: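 Viability counter screen using VM7Luc4E2 (full-length ER-alpha, four ERE-luciferase). The cells were treated with compounds alongside ICI-182,780 10.0nM for 22hr, and live-cell protease fluorescence was quantified with CellTiter-Fluor.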

[3] = qHTS assay to identify small molecule antagonists of the progesterone receptor (PR) signaling pathway - cell viability counter screen (AID 1346798); note: nearly all actives have a fitted effect of over 50% in size; note: potency is the fitted concentration of half-maximal effect
In short: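 Following a 4 hr attachment, PR-UAS-bla HEK293T cells in charcoal-stripped FBS medium were exposed to compounds with R5020 for 16 hr; CellTiter-Glo was added and luminescence read after 30 min at room temperature.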

[4] = qHTS assay to identify small molecule antagonists of the TGF-beta/Smad signaling pathway - cell viability counter screen (AID 1346824); note: nearly all actives have a fitted effect of over 50% in size; note: potency is the fitted concentration of half-maximal effect
In short: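 SBE-bla HEK 293T cells were plated overnight at 37 C, then given compounds in DMSO plus TGF-beta1 (added as 0.25 ng/mL solution) for 5 hr. After the bla read, CellTiter-Glo was added to the same wells and luminescence read after 30 min at room temperature.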

[5] = qHTS assay to identify small molecule agonists of the TGF-beta/Smad signaling pathway - cell viability counter screen (AID 1346829); note: nearly all actives have a fitted effect of over 45% in size; note: potency is the fitted concentration of half-maximal effect
In short: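 Cytotoxicity counter screen: CellTiter-Glo luminescence (30 min, room temperature) measured in the SBE-bla HEK 293T reporter wells after 5 hr compound treatment at 37 C and the 2 hr substrate step.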

[6] = target: Progesterone receptor (Homo sapiens) (UniProt P06401); assay: qHTS assay to identify small molecule agonists of the progesterone receptor (PR) signaling pathway (AID 1346784; calls by dose curve; note: nearly all actives have a fitted effect of over 30% in size; note: potency is the fitted concentration of half-maximal effect)
In short: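 Compounds were tested for PR agonism in HEK 293T cells bearing a beta-lactamase gene under UAS control. Treatment lasted 16 hr at 37C; signal came from fluorescence of a FRET substrate.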

[7] = target: Progesterone receptor (Homo sapiens) (UniProt P06401); assay: qHTS assay to identify small molecule antagonists of the progesterone receptor (PR) signaling pathway (AID 1346795; active = well fitted inhibition curve with a large enough effect in the signal ratio in the repeat runs, not every such curve was filed as active; the % refers to the signal ratio; note: potency is the fitted concentration of half-maximal effect)
In short: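 In HEK293T cells bearing the PR-UAS-bla reporter, compound effects on promegestone-driven (1 nM) beta-lactamase expression are assessed after 16 hr using a fluorescent FRET substrate incubated 2 hr at room temperature.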

[8] = target: Thyrotropin-releasing hormone receptor (Homo sapiens) (UniProt P34981); assay: qHTS assay to identify small molecule antagonists of the thyrotropin-releasing hormone receptor (TRHR) signaling pathway (AID 1346877; active = well fitted inhibition curve with a large enough effect in the repeat runs, not every such curve was filed as active; note: potency is the fitted concentration of half-maximal effect)
In short: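 Following an 18 h incubation at 37 °C and a 2 h calcium dye load, TRHR-HEK293 cells were exposed to compound (5 min, room temperature) and challenged with TRH, 1 nM final.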

[9] = qHTS assay to identify small molecule agonists of the progesterone receptor (PR) signaling pathway - cell viability counter screen (AID 1346799; calls by dose curve; note: nearly all actives have a fitted effect of over 45% in size; note: potency is the fitted concentration of half-maximal effect)
In short: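 Here, 3,000 PR-UAS-bla HEK293T cells per well were treated with compounds for 16 hr after a 6 hr preincubation at 37C and 5% CO2; cell viability is the CellTiter-Glo luminescence signal.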

[10] = qHTS assay to identify small molecule agonists of the TGF-beta/Smad signaling pathway (AID 1346859; active = well fitted activation curve with a large enough effect in the signal ratio in the repeat runs, not every such curve was filed as active; the % refers to the signal ratio; note: series mostly up to about 77 µM)
In short: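 Each well held 4,000 SBE-bla HEK 293T cells incubated overnight before compound addition; 5 hr later the cleavable FRET substrate went on for 2 hr at room temperature, and fluorescence was read at two emissions.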

Sequence of Thyrotropin-releasing hormone receptor (Homo sapiens) (P34981 whole entry, looked up): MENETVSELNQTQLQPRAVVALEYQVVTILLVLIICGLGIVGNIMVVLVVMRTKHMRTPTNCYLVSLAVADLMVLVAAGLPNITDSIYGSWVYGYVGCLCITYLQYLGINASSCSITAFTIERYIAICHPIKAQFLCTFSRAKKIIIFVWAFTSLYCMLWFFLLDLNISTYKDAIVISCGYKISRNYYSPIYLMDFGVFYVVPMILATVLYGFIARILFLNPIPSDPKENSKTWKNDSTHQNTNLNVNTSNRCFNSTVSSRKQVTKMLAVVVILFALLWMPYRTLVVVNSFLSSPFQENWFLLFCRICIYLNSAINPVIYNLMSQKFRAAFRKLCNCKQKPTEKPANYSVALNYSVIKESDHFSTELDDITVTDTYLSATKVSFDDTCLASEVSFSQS
Sequence of Thyrotropin receptor (Homo sapiens) (P16473 whole entry, looked up): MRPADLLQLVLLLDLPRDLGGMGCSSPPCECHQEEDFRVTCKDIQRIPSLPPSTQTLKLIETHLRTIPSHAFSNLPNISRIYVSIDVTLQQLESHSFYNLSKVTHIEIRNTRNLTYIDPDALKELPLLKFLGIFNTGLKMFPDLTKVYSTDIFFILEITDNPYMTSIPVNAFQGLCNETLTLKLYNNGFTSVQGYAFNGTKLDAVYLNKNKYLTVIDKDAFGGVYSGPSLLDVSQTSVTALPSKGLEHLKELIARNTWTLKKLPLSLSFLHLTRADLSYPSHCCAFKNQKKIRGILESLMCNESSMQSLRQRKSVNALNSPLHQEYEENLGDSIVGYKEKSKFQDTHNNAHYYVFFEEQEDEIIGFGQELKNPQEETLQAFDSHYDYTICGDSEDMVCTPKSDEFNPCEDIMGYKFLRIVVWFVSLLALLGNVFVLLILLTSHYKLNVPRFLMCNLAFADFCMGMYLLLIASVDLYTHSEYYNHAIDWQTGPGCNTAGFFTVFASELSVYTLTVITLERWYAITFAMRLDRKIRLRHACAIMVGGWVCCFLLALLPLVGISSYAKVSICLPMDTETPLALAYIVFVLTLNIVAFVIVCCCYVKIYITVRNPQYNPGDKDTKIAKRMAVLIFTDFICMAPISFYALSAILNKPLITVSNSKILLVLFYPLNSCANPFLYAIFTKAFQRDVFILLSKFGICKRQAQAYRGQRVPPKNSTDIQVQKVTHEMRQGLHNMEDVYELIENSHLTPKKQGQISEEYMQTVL
Sequence of Progesterone receptor (Homo sapiens) (P06401 whole entry, looked up): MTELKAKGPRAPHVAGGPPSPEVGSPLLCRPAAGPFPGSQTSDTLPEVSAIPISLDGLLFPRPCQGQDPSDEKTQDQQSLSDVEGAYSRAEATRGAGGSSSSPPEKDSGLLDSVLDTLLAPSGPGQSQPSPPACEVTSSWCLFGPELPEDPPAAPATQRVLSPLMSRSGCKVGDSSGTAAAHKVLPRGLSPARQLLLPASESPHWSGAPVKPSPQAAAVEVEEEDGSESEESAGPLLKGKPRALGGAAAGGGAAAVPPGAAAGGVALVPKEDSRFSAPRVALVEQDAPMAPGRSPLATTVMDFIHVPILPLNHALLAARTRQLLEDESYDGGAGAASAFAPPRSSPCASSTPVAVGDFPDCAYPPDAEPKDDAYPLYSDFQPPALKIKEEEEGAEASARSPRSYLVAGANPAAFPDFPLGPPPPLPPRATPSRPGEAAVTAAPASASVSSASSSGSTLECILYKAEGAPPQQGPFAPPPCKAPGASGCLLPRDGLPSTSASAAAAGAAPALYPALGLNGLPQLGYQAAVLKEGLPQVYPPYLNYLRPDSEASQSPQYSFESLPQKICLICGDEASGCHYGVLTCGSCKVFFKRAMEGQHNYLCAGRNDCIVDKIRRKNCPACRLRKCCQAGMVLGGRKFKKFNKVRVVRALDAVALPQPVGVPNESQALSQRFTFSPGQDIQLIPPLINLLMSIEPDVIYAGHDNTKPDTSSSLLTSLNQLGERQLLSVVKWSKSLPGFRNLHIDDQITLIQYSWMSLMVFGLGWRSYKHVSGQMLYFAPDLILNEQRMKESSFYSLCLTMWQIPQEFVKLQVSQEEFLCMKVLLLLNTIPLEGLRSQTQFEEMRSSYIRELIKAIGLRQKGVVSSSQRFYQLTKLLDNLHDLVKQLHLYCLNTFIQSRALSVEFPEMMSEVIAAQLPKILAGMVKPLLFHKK

SMILES	Potency [1]	Potency [2]	Potency [3]	Potency [4]	Potency [5]	Potency [6]	Potency [7]	Potency [8]	Potency [9]	outcome [10]
CC[C@H]1C[C@H]2[C@@H]3CCC4=CC(=O)CC[C@@H]4[C@H]3CC[C@]2(C)[C@H]1O	inactive	inactive	inactive	inactive	inactive	–	–	–	–	–
O=C(CBr)OCc1ccccc1	–	inactive	inactive	inactive	inactive	inactive	inactive	inactive	–	–
Nc1ccc(N=Nc2ccc(-c3ccc(N=Nc4c(S(=O)(=O)O)cc5cc(S(=O)(=O)O)c(N=Nc6ccccc6)c(O)c5c4N)cc3)cc2)c(N)c1	–	15.7 µM (active)	inactive	inactive	inactive	inactive	inactive	–	inactive	inactive
O=C(OC1CCCCC1)c1ccccc1C(=O)OC1CCCCC1	inactive	–	inactive	–	inactive	–	16.2 µM (active)	inactive	–	inactive
COCC(C)N(C(=O)CCl)c1c(C)csc1C (configuration not stated)	–	inactive	–	inactive	inactive	inactive	54.5 µM (active)	inactive	–	inactive
CCn1cc[n+](C)c1	–	inactive	inactive	inactive	inactive	inactive and 15.3 µM (active)	inactive	–	inactive	inactive
COc1c(C(C)(C)C)cc([N+](=O)[O-])c(C)c1[N+](=O)[O-]	–	inactive	inactive	inactive	inactive	inactive	inactive	–	inactive	inactive
ClP(Cl)(Cl)(Cl)Cl	–	inactive	inactive	inactive	inactive	inactive	inactive	inactive	inactive	inactive
C/C=C/C=O	–	inactive	inactive	inactive	inactive	inactive	inactive	–	inactive	inactive
CCOC(=O)[C@]1(c2ccccc2)Oc2ccccc2[C@@H]1N	inactive	–	inactive	inactive	inactive	inactive	–	inactive	–	inactive
COc1cc(Cl)c(OC)cc1Cl	–	inactive	inactive	inactive	inactive	inactive	inactive	inactive	inactive	inactive
COc1cc(CC(C)N)cc2c1OCO2 (configuration not stated)	inactive	–	inactive	inactive	inactive	inactive	inactive	inactive	inactive	inactive
CCOP(=S)(OCC)SCn1nnc2ccccc2c1=O	inactive	–	–	inactive	inactive	inactive	27.3 µM (active)	inactive	–	inactive
IC(I)=C(I)I	inactive	–	27.3 µM (active)	43.6 µM (active)	43.6 µM (active)	–	17.2 µM (active)	1.2 µM (active)	27.3 µM (active)	inactive
Cc1ccccc1CCl	–	inactive	inactive	inactive	inactive	inactive	inactive	inactive	inactive	inactive
CC(C)(C)C(O)C(Oc1ccc(Cl)cc1)n1cncn1 (configuration not stated)	inactive	inactive	54.5 µM (active)	inactive	inactive	–	–	inactive	–	inactive
O=C(NCc1cccnc1)Nc1ccc([N+](=O)[O-])cc1	inactive	inactive	24.3 µM (active)	–	–	–	–	inactive	43.3 µM (active)	–
O=C(Nc1ccccc1)Nc1cnns1	inactive	inactive	–	inactive	inactive	–	–	inactive	–	inactive
C=CC(=O)OC(C)(C)C	inactive	inactive	inactive	–	inactive	–	–	inactive	inactive	–
[O-][Cl+]O	–	inactive	inactive	inactive	inactive	inactive	inactive	inactive	inactive	–
CCOC(=O)COc1cc(-c2nn(C)c(OC(F)F)c2Cl)c(F)cc1Cl	–	inactive	–	inactive	inactive	inactive	inactive	inactive	inactive	–
CC1CC(CC2CCC(N)C(C)C2)CCC1N (configuration not stated)	inactive	–	–	inactive	inactive	inactive	inactive	inactive	–	inactive
CC(Cl)C(C)Cl (configuration not stated)	–	inactive	inactive	inactive	inactive	inactive	inactive	inactive	inactive	inactive
BrCCCCBr	inactive	inactive	inactive	–	inactive	–	–	inactive	inactive	inactive
CCOP(=S)(Oc1ccc([N+](=O)[O-])cc1)c1ccccc1 (configuration not stated)	–	inactive	inactive	inactive	inactive	inactive	2.17 µM (active)	inactive	–	inactive
COP(=S)(Oc1cc(Cl)c(Br)cc1Cl)c1ccccc1 (configuration not stated)	inactive	inactive	inactive	inactive	inactive	–	–	inactive	–	inactive
